In PMC5540273 (PLoS ONE, 2017):

system: PLK1
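Further: kd values determined as follow-up on hits from a single-replicate KINOMEscan panel screen.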

Compared with `O=C(NCCNc1ccnc(Nc2ccc(F)cc2)n1)Nc1ccccc1F` [GSK1379880], `COc1ccc(COc2cc(-n3cnc4ccccc43)sc2C(N)=O)cc1` [GSK1024304] is lower in Kd: greater than 10 µM for the first, 0.037 µM for the second. The second binds more tightly here.

Work on `C[C@@H](Oc1cc(-n2cnc3ccc(NC(=O)NC(C)(C)C)cc32)sc1C(N)=O)c1ccccc1Cl` [GSK346294] yielded a Kd of 0.0073 µM.
